ELG1 genotox: genotoxicity induction in ELG1-luciferase HEK293T cells; HEK293T ELG1-luciferase reporter, luminescence, 16 h; Potency, µM (doses to about 46 µM), without a hit: top-dose activity change, positive = activation, hits mostly activators; hit rate 1.3% among 330,000; further: % of control where 0% means no effect; nearly all actives have a fitted effect of over 60% in size
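DMSO vehicle served as control against compound-treated ELG1-luciferase HEK293T cells; exposure lasted 16 hr at 37 °C and 5% CO2, followed by ONE-Glo luminescence detection after 30 min.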
NPC1 prom act: activators of NPC1 promoter. AID 485313. hit rate 2.4% among 320,000. Huh7 NPC1 promoter luciferase reporter, 24 h. Potency, µM (top dose mostly 9.22 µM), inactives show at the highest dose activation, most hits filed as activators; further: % of control where 0% means no effect; nearly all actives have a fitted effect of over 60% in size
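In 1536-well qHTS, Huh7 cells harboring an NPC1 promoter–luciferase construct received compound for 24 h; activation was quantified by luminescence following luciferase reagent addition.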
Rab9 prom act: Rab9 promoter activation; hit rate 2.8% among 320,000; Potency, µM (doses to about 9.22 µM), for the others: top-dose activation, negative = inhibition, hits mostly activators; AID 485297; Huh7 Rab9 promoter-luciferase reporter, luminescence, 24 h; further: % of control where 0% means no effect; nearly all actives have a fitted effect of over 60% in size
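Luminescence from Amplite-detected luciferase (10 minutes, ambient) reports Rab9 promoter activation. Before that, stable Rab9-luciferase Huh7 cells (1500/well, reduced-serum OP-MEM I plus 10% FBS) were exposed to compound for 24 hours at 37C.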
SMN2 splice up: enhancers of SMN2 splice variant expression | HEK293 SMN2-luciferase splicing reporter, luminescence, 30-36 h | Potency, µM (titrated, usually from 46.1 µM), without a hit: top-dose activity change, positive = activation, usual class: activators | hit rate 2.8% among 210,000; further: % of control where 0% means no effect; nearly all actives have a fitted effect of over 55% in size
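HEK293 cells carry an SMN2 […]–luciferase reporter in which exon 7 inclusion puts luciferase in frame. Cells were plated 10-12 h before compound addition, then incubated 30-36 h at 37C. ONE-Glo luminescence was read; sodium butyrate at 4.5 mM final served as control.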
ELG1 DNA repair: inhibitors of ELG1-dependent DNA repair in HEK293T cells | hit rate 2.3% among 330,000 | HEK293T ELG1-luciferase reporter, luminescence, 16 h; DNA damage induced by 5-fluorouridine | Potency, µM (series often up to 46.1 µM), without a hit: at the top dose activity change, negative = inhibition, usual class: inhibitors; further: on the % scale 0 is the no-effect control and ±100 the full control effect; nearly all actives have a fitted effect of over 55% in size
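Step one: seed 2,000 cells per well. Step two: pin-transfer compound or DMSO alongside 5-fluorouridine. Step three: incubate 16 hr, 37 °C, 5% CO2. Step four: add ONE-Glo, wait 30 min, read luminescence.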
FLuc modulator: counter-screen for miR-21 project: firefly luciferase inhibitors or activators. Potency, µM (titrated, usually from 57.5 µM), for the others: at the highest dose activity change, negative = inhibition, actives largely listed as inhibitors. P08659. purified FLuc, Km substrates, luminescence inhibition. hit rate 6.9% among 360,000;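 further: plate controls were vehicle for no effect and reference inhibitor for full effect; nearly all actives have a fitted effect of over 55% in size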
Target sequence (P08659 whole entry, looked up): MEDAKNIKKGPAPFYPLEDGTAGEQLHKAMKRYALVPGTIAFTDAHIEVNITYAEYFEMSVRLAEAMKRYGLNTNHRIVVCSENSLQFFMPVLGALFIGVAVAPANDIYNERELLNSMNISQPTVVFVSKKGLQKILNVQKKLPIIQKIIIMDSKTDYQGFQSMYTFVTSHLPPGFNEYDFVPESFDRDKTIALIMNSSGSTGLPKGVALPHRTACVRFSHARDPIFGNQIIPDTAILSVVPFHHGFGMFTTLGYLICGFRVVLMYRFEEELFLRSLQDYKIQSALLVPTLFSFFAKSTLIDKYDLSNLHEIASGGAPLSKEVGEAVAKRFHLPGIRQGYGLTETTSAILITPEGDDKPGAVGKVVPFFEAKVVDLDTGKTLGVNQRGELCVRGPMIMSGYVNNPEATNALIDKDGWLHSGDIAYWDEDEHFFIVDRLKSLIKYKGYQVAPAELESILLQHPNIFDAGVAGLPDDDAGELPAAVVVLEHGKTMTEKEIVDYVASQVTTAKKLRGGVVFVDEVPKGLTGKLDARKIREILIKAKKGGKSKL
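Biochemical qHTS of compounds, final roughly 60 µM downward over six points, against 10 nM purified firefly luciferase using Km concentrations of substrates (10 uM D-luciferin, 10 uM ATP) in Tris acetate pH 7.5 buffer; luminescence output.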
An asterisk follows results filed as active; ? = inconclusive; . = no result shown; ! = not active in a repeat. Only some compounds are listed: those with a hit (about 9.2% of all), similar ones and a draw of the others. The call rests on the fitted dose curve; in most records, active means well fitted curve in the direction sought with a large enough effect; inconclusive means small, poorly fitted or top-dose-only effect, or another doubt; inactive means no such curve, though single readings can be large; an effect the other way counts as inactive or inconclusive. Potency means the concentration at half of the fitted maximal effect.

SMILES | ELG1 genotox | NPC1 prom act | Rab9 prom act | SMN2 splice up | ELG1 DNA repair | FLuc modulator
Cc1ccc(S(=O)(=O)Oc2ccc(N=Nc3ccc(-c4ccc(N=Nc5c(O)ccc6cc(S(=O)(=O)O)cc(S(=O)(=O)O)c56)c(C)c4)cc3C)cc2)cc1 | . | . | . | -9% | . | .
Cc1ccc(Nc2c(-c3ccccn3)nc3ccc(Br)cn23)cc1 | . | . | . | 5% | . | 0%
CNC(=O)c1cc2c(ccc3ccccc32)o1 | ? | ? | ? | 29% | ? | 19µM*
CCN(c1ccccc1)S(=O)(=O)c1nnc(NC(=O)c2ccco2)s1 | -1% | 2% | 0% | . | 0% | 0.21µM*!
CCOc1ccc(S(=O)(=O)/N=C(/Nc2ccc(C)c(S(=O)(=O)N3CCOCC3)c2)c2ccccc2)cc1 | -4% | . | . | . | ? | .
COc1ccc(-c2cc(-c3ccccc3)c(C#N)c(S(C)(=O)=O)n2)cc1 | ? | -1% | -18% | -25% | ? | 1%
C=CCc1ccc(OCc2ccc(C(=O)OC)o2)c(OC)c1 | 10µM* | ? | 0.5µM* | ? | ? | 7.6µM*
Cc1cc(OCc2nc(-c3cccnc3)no2)c(C)cc1Br | 13% | 11% | 12% | -3% | 1% | 6%
CCCn1cc(S(=O)(=O)c2ccccc2)c(=O)c2cc(F)c(N3CCCC(C)C3)cc21 (stereo not given) | . | . | . | . | . | -8%
O=C(Nc1nnc(SCc2ccccc2)s1)C1=COCCO1 | ? | 3.5µM* | 3.5µM* | . | ? | ?
Cc1cc(S(=O)(=O)Nc2cc3c(cc2N2CCOCC2)n(C)c(=O)n3C)ccc1F | . | . | . | 10% | . | 2%
Cc1ccc2nc(-c3ccc(NC(=O)CNC4CC4)cc3)sc2c1 | ? | 0.63µM* | 0.28µM* | 2.2µM* | ? | 2.7µM*
O=C(CSc1nc2ccc(Nc3nc(N4CCOCC4)nc(N4CCOCC4)n3)cc2s1)N1CCOCC1 | -2% | -2% | -10% | 12% | 2.6µM* | 1%
CCOc1cc(C2Nc3cccc4cccc(c34)N2)ccc1O | -1% | 19% | 18% | 1% | -19% | 13µM*
Cc1ccc(S(=O)(=O)CCC(=O)Nc2ccc3nc(C)sc3c2)cc1 | -1% | -4% | -4% | -23% | -1% | 5%
Cc1cc(C)cc(NC(=O)C2CCCN(c3nc(C)cc(C)n3)C2)c1 (stereo not given) | -2% | -2% | -5% | -8% | 3% | 7%
CCC(=O)Nc1cc(C(=O)OCC(=O)c2ccc(Cl)cc2Cl)ccc1C | -2% | -4% | -1% | 17% | 2% | 2.1µM*
COc1cccc(/C=N/N2C(=O)NC3(CCCCC3)C2=O)c1O | 2% | 0% | -3% | -10% | -1% | 13µM*
COc1cc2c(cc1OC)CN(S(=O)(=O)/C=C/c1ccccc1)CC2 | -4% | -3% | -4% | . | ? | 0%
CCc1ccccc1NC(=O)c1cnn2c(C(F)(F)F)cc(-c3ccc(OC)c(OC)c3)nc12 | . | . | . | 1% | . | -1%
CCCCOC(=O)c1ccc(N)cc1 | ? | 21% | 15% | 28% | ? | ?
CCOC(=O)c1c(NC(=O)C(C)N2CCN(C(=O)c3ccco3)CC2)sc2c1CCCC2 (stereo not given) | -7% | -10% | -6% | -22% | 7.3µM* | -3%
CCOC(=O)c1c(C)[nH]c(C(=O)OCCOc2ccccc2C)c1C | ? | 4µM* | 4µM* | 3.5µM* | ? | 3.4µM*
O=C(OCc1ccccc1)/C(=C/c1cccc(Br)c1)NC(=O)c1ccco1 | -5% | -1% | -2% | . | ? | 1%
CCCC(=O)NC(c1ccco1)c1cc([N+](=O)[O-])c2cccnc2c1O (stereo not given) | -4% | 0% | -4% | -79% | 21µM* | ?
SMILES | ELG1 genotox | NPC1 prom act | Rab9 prom act | SMN2 splice up | ELG1 DNA repair | FLuc modulator
Cn1ccc2cc(-c3ccc4ncnc(NCc5cccc(F)c5)c4c3)ccc21 | . | -2% | -5% | . | . | ?
CCOc1ccccc1CNC(=O)C1CCN(c2nn3cc(-c4ccc(F)cc4)nc3s2)CC1 | . | . | . | . | . | -5%
Cc1ccc(NC(=O)Cn2nnc(C(=O)Nc3ccc(C)c(C)c3)c2N)cc1 | 9% | -1% | -3% | 2% | 14% | ?
CN(C)C=Nc1ccc2nc3c(cc2c1)[nH]c1ccccc13 | ? | 1.3µM* | 1.4µM* | . | ? | 1.3µM*
CCC#CCOCC(=S)Nc1ccccc1 | . | . | . | -8% | . | .
COc1ccc(-c2csc3nc(-c4ccccc4)oc(=O)c23)cc1OC | ? | -1% | -20% | -69% | 14% | -16%
c1nc(N2CCC3(CC2)OCCO3)c2c3c(sc2n1)CCCC3 | -4% | -4% | -6% | -2% | -22% | 2%
O=C(CCN1C(=O)/C(=C/c2ccccc2)SC1=S)Nc1ccccn1 | -2% | -1% | -4% | . | 18% | -12%
C=CCn1cnc2c(c1=O)c1nc3ccccc3nc1n2/N=C/c1cccc(OC)c1OC | -16% | 1% | -3% | 0% | 3.3µM* | -5%
Cc1nc2ccccc2nc(C)c1=NOCc1cccc(F)c1 | -6% | -2% | -1% | 20µM* | ? | -11%
C(=N\n1cnnc1)/c1ccc2c(c1)OCCO2 | 4% | 1% | -2% | 13% | 12% | -17%
Nc1nn(-c2cccc(F)n2)cc1-c1ccccc1 | 2.9µM* | 2µM* | 0.63µM* | 14µM* | ? | 3µM*
N#Cc1nc(-c2ccc(F)cc2)oc1NCc1ccco1 | 5% | 12% | 15% | . | ? | ?
CCN(CC)c1ccc(/C=N/NC(=O)c2cc3ccccc3[nH]2)cc1 | 2% | 3% | 19% | . | 8% | 12µM*
O=C(Cc1ccccc1)NC(=S)Nc1ccc2oc(-c3ccccc3F)nc2c1 | 15% | ? | ? | ? | ? | 13µM*
CCC1CN(S(=O)(=O)c2cc(-c3cc(C)no3)ccc2C)c2cc(Cl)ccc2O1 (stereo not given) | . | . | . | . | . | -1%
COc1cccc(NC(=O)c2ccn(C)n2)c1 | ? | ? | 2.8µM* | 14µM* | ? | ?
O=C(N/N=C/c1ccccn1)c1cc(Br)ccc1O | ? | -1% | 7% | . | 14% | 15µM*
N#C/C(=C/c1ccc(N2CCCCCC2)o1)c1cccc(F)c1 | 5.8µM* | 3.5µM* | 4µM* | 13µM* | ? | 5.4µM*
CCCc1nc2oc3c(NCC4CCCO4)ncnc3c2c2c1COC(C)(C)C2 (stereo not given) | 2% | -2% | 0% | -13% | -16% | 8%
O=C(CCOc1ccccc1)Nc1ccc([N+](=O)[O-])cc1 | 2% | -3% | 25% | 20% | ? | -11%

Screening results (PubChem)
